Usually inhibition stands for the relative decrease from the control value, in per cent.

The results in this text go back to PubChem BioAssay.

Values without a mark were called inactive. For some of these results: Entries with a potency or affinity are not part of this list. Activity calls are given as the source filed them. Unless noted, no rule for the calls is given here.

A short description of assay [1]: antimalarial activity against Dd2 strain (AID 2302;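 active = growth inhibition above 50% at the single 2 µM test dose, taken to imply half-maximal potency below 2 µM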;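 also: 0% = DMSO untreated growth and 100% = chloroquine plus artemisinin killed control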). To be noted: P. falciparum Dd2 in RBCs, LDH growth readout, 72 h; at 2 µM; stronger effect = higher value.
The nature of assay [2]: human hepatoma cell viability loss – ATP luminescence, cytotoxicity control for P. falciparum antimalarial project, primary screen (AID 2303;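 active = inhibition above 50%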;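 also: 0% = DMSO wells and 100% = digitonin-killed cells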). Particulars: HepG2 viability, 24-48 h, at 10 µM, stronger effect = higher value.
For assay [3], the target named is L-lactate dehydrogenase (Plasmodium falciparum (isolate CDC / Honduras)) (UniProt Q27743). Briefly: PfLDH activity inhibition – cell lysate, 3D7 strain, counter-screen for P. falciparum growth inhibition project (AID 2304).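 Also: 0% = vehicle and 100% = reference inhibitor.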 To be noted: P. falciparum 3D7 crude extract, LDH APAD/NBT absorbance; at 2 µM; stronger effect = higher value. (A counterscreen serves to expose hits that act by an unwanted route or on another target.)

Assay [4] is described as follows: inhibition of 3D7 malaria parasite growth – strain 3D7 (AID 2306).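 Also: 0% = DMSO wells and 100% = chloroquine plus artemisinin control wells.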 To be noted: P. falciparum 3D7 erythrocytic growth, LDH absorbance, 72 h; at 2 µM; stronger effect = higher value.
Assay [5] deals with Calcium-dependent protein kinase 1 (Plasmodium falciparum (isolate 3D7)) (UniProt P62344). Description: PfCDPK1 kinase inhibitors, biochemical, TCAMS library (AID 1159585; cut-off not given, nearly all actives have IC50 up to about 0.98 µM;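 also: inhibitors leave more ATP so luminescence rises with inhibition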). Particulars: recombinant PfCDPK1, Kinase-Glo ATP depletion luminescence. On the technique in general: Kinase-Glo measures the ATP left after a reaction by luminescence.
Assay [6] deals with Plasmodium falciparum protein kinase 6 (PK6, PF3D7_1337100) (UniProt Q8IDW1). Briefly: PfPK6 kinase inhibitors, biochemical, TCAMS library (AID 1159586). To be noted: recombinant PfPK6, Kinase-Glo ATP depletion luminescence.
For assay [7], the target named is Protein kinase 7 (PK7), Plasmodium falciparum 3D7 (PF3D7_0213400) (UniProt Q7YTF7). Description: inhibition of Plasmodium PK7 catalytic activity – biochemical, TCAMS antimalarial set, Kinase-Glo luminescence (AID 1159587). Particulars: recombinant PfPK7, Kinase-Glo ATP depletion luminescence.
The target in assay [8] is Calcium-dependent protein kinase 4 (Plasmodium falciparum (isolate 3D7)) (UniProt Q8IBS5). Briefly: PfCDPK4 kinase inhibitors, biochemical, TCAMS library (AID 1159588; cut-off not given, nearly all actives have IC50 up to about 0.91 µM). To be noted: recombinant PfCDPK4, Kinase-Glo ATP depletion luminescence.
Chain of Calcium-dependent protein kinase 4 (Plasmodium falciparum (isolate 3D7)) (Q8IBS5 whole entry, looked up): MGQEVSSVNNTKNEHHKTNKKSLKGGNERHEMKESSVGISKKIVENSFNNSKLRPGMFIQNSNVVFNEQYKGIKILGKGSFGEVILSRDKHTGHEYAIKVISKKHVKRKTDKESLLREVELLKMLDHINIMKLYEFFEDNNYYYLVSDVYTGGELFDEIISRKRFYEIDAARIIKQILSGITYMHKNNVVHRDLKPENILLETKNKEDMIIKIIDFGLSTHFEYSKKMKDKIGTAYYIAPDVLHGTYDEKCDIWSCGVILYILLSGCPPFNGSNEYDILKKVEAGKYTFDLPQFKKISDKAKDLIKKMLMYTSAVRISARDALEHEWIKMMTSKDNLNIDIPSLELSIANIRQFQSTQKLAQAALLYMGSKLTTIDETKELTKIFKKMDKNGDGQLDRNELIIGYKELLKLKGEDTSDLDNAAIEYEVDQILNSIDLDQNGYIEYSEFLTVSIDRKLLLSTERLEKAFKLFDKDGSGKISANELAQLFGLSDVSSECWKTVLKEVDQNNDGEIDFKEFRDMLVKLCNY

Chain of L-lactate dehydrogenase (Plasmodium falciparum (isolate CDC / Honduras)) (Q27743 whole entry, looked up): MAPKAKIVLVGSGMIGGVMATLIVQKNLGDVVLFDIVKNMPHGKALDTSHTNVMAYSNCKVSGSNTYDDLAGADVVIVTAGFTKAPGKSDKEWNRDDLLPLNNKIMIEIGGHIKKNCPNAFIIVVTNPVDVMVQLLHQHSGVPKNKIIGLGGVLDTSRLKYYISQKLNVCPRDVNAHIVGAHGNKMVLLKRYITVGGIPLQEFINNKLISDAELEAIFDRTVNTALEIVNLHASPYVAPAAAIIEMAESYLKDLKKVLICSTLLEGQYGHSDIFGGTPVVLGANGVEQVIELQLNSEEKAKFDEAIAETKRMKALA
Chain of Calcium-dependent protein kinase 1 (Plasmodium falciparum (isolate 3D7)) (P62344 whole entry, looked up): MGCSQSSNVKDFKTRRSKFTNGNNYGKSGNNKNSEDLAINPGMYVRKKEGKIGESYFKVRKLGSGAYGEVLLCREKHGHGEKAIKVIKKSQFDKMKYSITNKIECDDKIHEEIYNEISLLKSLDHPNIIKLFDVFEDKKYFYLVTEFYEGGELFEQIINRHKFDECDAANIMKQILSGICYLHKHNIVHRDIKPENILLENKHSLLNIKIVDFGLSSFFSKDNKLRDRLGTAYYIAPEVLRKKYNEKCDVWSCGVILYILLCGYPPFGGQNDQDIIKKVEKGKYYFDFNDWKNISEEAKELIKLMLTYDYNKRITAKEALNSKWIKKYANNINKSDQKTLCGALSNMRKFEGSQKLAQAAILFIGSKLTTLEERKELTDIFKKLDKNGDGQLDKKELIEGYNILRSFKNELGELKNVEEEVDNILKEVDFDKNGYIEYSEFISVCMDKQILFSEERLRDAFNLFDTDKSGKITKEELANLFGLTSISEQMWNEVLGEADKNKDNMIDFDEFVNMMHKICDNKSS
Chain of Protein kinase 7 (PK7), Plasmodium falciparum 3D7 (PF3D7_0213400) (Q7YTF7 1-343): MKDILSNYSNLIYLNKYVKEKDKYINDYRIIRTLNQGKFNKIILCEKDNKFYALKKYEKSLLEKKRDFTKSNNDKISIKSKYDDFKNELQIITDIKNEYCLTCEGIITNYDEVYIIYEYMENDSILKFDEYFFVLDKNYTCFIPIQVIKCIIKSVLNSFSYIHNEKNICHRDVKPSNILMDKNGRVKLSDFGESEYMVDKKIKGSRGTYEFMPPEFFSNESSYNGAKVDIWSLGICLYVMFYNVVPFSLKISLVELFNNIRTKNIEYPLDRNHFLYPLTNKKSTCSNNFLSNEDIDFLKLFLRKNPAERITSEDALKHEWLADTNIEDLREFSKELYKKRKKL
Chain of Plasmodium falciparum protein kinase 6 (PK6, PF3D7_1337100) (Q8IDW1 1-305): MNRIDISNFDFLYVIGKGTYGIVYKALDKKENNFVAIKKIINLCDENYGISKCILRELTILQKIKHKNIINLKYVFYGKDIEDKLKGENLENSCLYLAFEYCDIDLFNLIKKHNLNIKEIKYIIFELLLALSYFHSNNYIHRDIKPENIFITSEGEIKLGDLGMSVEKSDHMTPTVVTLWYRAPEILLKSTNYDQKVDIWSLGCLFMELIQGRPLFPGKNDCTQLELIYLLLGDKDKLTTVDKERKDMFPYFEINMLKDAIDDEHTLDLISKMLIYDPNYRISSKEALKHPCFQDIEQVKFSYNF

As for `CCCc1cc(=O)oc2cc(OC)c(C(=O)CC(C)C)c(OC)c12`, the growth inhibition in assay [1] is 67% (active); in assay [4] it was 81% (active). Also, the figures for the inhibition in assay [2] and in assay [3] were 3% and 2%, respectively. The result in assay [5], in assay [6], in assay [7] and in assay [8] was inactive.
Take `CN(C)c1ccc(-c2ccc(C(=O)NC3CCN(Cc4ccc5c(c4)OCCO5)CC3)s2)cc1`: the growth inhibition in assay [1] was 73% (active); in assay [4], 100% (active). The values for the inhibition in assay [2] and in assay [3] were 36% and -2%, respectively. Also, the outcome in assay [5], in assay [6], in assay [7] and in assay [8] was inactive.
Turning to `NC(N)=Nc1nc(-c2cccc(NC(=O)CCCCCCCON3C(N)=NC(N)=NC34CCCCC4)c2)cs1`, the growth inhibition is 89% (active) in assay [1] and 96% (active) in assay [4]. In addition, the inhibition in assay [2] was 1%; in assay [3] it was -8%. Further, the outcome in assay [5], in assay [6], in assay [7] and in assay [8] was inactive.
Turning to `CN(C)CCNC(=O)[C@H](CC1CCCCC1)NC(=O)c1ccc(O)c(-c2ccc(Cl)c(Cl)c2)c1`, the growth inhibition in assay [1] is 97% (active); in assay [4] it was 98% (active). Also, the inhibition in assay [2] is 0%; in assay [3], -4%. Besides, the outcome in assay [5], in assay [6], in assay [7] and in assay [8] was inactive.
For `CCN1CCCC1CNC(=O)c1cc2c(-c3ccc(Cl)cc3)nn(C)c2s1` (stereo not given), the growth inhibition in assay [1] is 20%; in assay [4], 96% (active). The inhibition in assay [2] is 27%; in assay [3], -9%. For the same compound, the result in assay [5], in assay [6], in assay [7] and in assay [8] was inactive.
In the case of `O=C(NC1CCN(Cc2ccccc2)CC1)c1cc(-c2ccncc2)c(-c2ccc(Cl)c(O)c2)o1`, the growth inhibition was 86% (active) in assay [1] and 100% (active) in assay [4]. Moreover, the inhibition in assay [2] is 9%; in assay [3] it was 1%. The outcome in assay [5], in assay [6], in assay [7] and in assay [8] was inactive.
For the compound `Cn1cc(C2CCN(CCCCNC(=O)c3ccc(-c4ccc(C(F)(F)F)cc4)c(CO)c3)CC2)c2ccccc21`, the growth inhibition in assay [1] was 16%; in assay [4] it was 88% (active). In addition, the inhibition is 67% (active) in assay [2] and -1% in assay [3]. Besides, the outcome in assay [5], in assay [6], in assay [7] and in assay [8] was inactive.
On to `N#Cc1cccc(C(=O)Nc2cccc(-c3ccc(C(=O)Nc4cccnc4)cc3)c2)c1`, for which the values for the growth inhibition in assay [1] and in assay [4] were 10% and 89% (active), respectively. Moreover, the inhibition in assay [2] is 39%; in assay [3], -1%. In addition, the outcome in assay [5], in assay [6], in assay [7] and in assay [8] was inactive.
As for `O=C(Nc1ccc(Cl)cc1)Nc1ccc2c(c1)N1CCN=C1S2`, the values for the growth inhibition in assay [1] and in assay [4] were 100% (active) and 99% (active), respectively. In addition, the inhibition in assay [2] was 15%; in assay [3] it was -1%. Also, the outcome in assay [5], in assay [6], in assay [7] and in assay [8] was inactive.
Turning to `CC(C)CCNc1nc(NCCCc2ccccc2)c2cc(O)ccc2n1`, the growth inhibition is 95% (active) in assay [1] and 101% (active) in assay [4]. The inhibition was 14% in assay [2] and -1% in assay [3]. Moreover, the outcome in assay [5], in assay [6], in assay [7] and in assay [8] was inactive.
`Cc1cccc(C(=O)Nc2ccnc(N(C)CCCN(C)Cc3cccc(O)c3)c2)c1`: the growth inhibition is 71% (active) in assay [1] and 94% (active) in assay [4]. The inhibition in assay [2] is 27%; in assay [3], -3%. In addition, the result in assay [5], in assay [6], in assay [7] and in assay [8] was inactive.
In the case of `O=S(=O)(Nc1cccc(CCN2CCC(N3CCCCC3)CC2)c1)c1cccc2ccccc12`, the growth inhibition in assay [1] is 63% (active); in assay [4] it was 99% (active). Moreover, the inhibition is 23% in assay [2] and 2% in assay [3]. Also, the outcome in assay [5], in assay [6], in assay [7] and in assay [8] was inactive.
For `CN(CCCCCN1CCC(NC(=O)Nc2ccc(C(F)(F)F)cc2)C1)C(=O)/C=C/c1ccc(Cl)c(Cl)c1` (stereo not given), the growth inhibition in assay [1] is 11%; in assay [4], 101% (active). In addition, the inhibition in assay [2] was 28%; in assay [3] it was -3%. The result in assay [5], in assay [6], in assay [7] and in assay [8] was inactive.
For `Nc1nccc(-c2ccc3c(/C=C/c4ccccc4)cnc(N)c3c2)n1`, the results for the growth inhibition in assay [1] and in assay [4] were 100% (active) and 101% (active), respectively. In addition, the figures for the inhibition in assay [2] and in assay [3] were 32% and 2%, respectively. The result in assay [5], in assay [6], in assay [7] and in assay [8] was inactive.
As to `CC(C)Cc1cn(-c2nc(C(=N)N)cs2)c2cc(Cl)ccc12`, the values for the growth inhibition in assay [1] and in assay [4] were 98% (active) and 100% (active), respectively. Moreover, the inhibition in assay [2] is 98% (active); in assay [3] it was -1%. Besides, the result in assay [5], in assay [6], in assay [7] and in assay [8] was inactive.
`CN1CCc2ccc(NC(=O)Nc3ccc(Cl)c(Cl)c3)cc2C1`: the figures for the growth inhibition in assay [1] and in assay [4] were 22% and 80% (active), respectively. The inhibition was -10% in assay [2] and 1% in assay [3]. Besides, the result in assay [5], in assay [6], in assay [7] and in assay [8] was inactive.
As to `Clc1cccc(-c2nc(Nc3ccnc(-c4ccc(CN5CCOCC5)cc4)c3)c3ccccc3n2)c1`, the growth inhibition in assay [1] is 65% (active); in assay [4], 100% (active). The inhibition is 8% in assay [2] and -4% in assay [3]. Also, the result in assay [5], in assay [6], in assay [7] and in assay [8] was inactive.
On to `O=C(NC1CCCC1)c1cc2c(=O)n3ccccc3nc2nc1NCCc1ccccc1`, for which the growth inhibition in assay [1] was 61% (active); in assay [4], 101% (active). Also, the inhibition was 19% in assay [2] and 2% in assay [3]. Further, the result in assay [5], in assay [6], in assay [7] and in assay [8] was inactive.
Consider `Cc1cc(NC(=O)c2ccco2)ccc1OC1CCN(Cc2ccc(F)cc2)CC1`, for which the growth inhibition in assay [1] is 93% (active); in assay [4], 96% (active). Besides, the values for the inhibition in assay [2] and in assay [3] were 4% and -2%, respectively. Besides, the outcome in assay [5], in assay [6], in assay [7] and in assay [8] was inactive.
Take `COC(=O)c1cc(C(=O)CN(Cc2ccccc2)C(C)C)ccc1O`: the values for the growth inhibition in assay [1] and in assay [4] were -1% and 97% (active), respectively. Moreover, the inhibition in assay [2] was 7%; in assay [3], -2%. Besides, the result in assay [5], in assay [6], in assay [7] and in assay [8] was inactive.
